Source: PubChem BioAssay (The Scripps Research Institute Molecular Screening Center)
Compounds with a hit are over-represented: about 4.8% of the library has one in this group of screens.
hgDAF12 agonist – H. glycines DAF-12 receptor agonists, primary screen, cell-based, luminescence, HEK293, GAL4 fusion, UAS-luciferase. Nuclear hormone receptor DAF-12 (Heterodera glycines), GAL4 fusion. HEK293 GAL4-hgDAF12 UAS-luciferase reporter, agonist luminescence; normalized to butyrate control. activation, % at 6.8 µM. 1.8% of 370,000 active;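 active means activation above a cutoff set at the mean of all screened compounds plus 3 SD, cut at about 10% in these data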;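 further: 0% = DMSO wells and 100% = sodium butyrate wells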
DAX1 inh-1 – DAX1 (NR0B1) inhibitors, primary screen, cell-based, HEK293, Gal4-DAX1, luciferase luminescence. Nuclear receptor subfamily 0 group B member 1 (Homo sapiens), P51843. HEK293 Gal4-DAX1 luciferase reporter. inhibition, % at 6.75 µM. 0.99% of 340,000 active. AID 504766, 2011;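 active means inhibition above the mean over all tested compounds plus 3 SD, cut at about 4.2% in these data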;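 further: 0% = DAX1-transfected cells with DMSO and 100% = empty-vector control cells with DMSO; inhibition shows as a rise in luminescence from relieved DAX1 repression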
Target sequence (P51843 207-470 limits assumed): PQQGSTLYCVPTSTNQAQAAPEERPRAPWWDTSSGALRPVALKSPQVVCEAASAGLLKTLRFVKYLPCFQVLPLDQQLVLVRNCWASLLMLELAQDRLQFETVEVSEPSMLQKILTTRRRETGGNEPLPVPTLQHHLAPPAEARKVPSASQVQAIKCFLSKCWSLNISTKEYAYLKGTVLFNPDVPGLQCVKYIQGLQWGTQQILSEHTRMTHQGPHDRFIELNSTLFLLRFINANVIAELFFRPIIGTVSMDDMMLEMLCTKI
ssDAF12 agonist – S. stercoralis DAF-12 nuclear receptor activators, primary screen, cell-based, luminescence, HEK293, GRIP1 co-expression, lit1-tk-luc. AID 652126, 2013. 1% of 370,000 active. Nuclear hormone receptor DAF-12 (Strongyloides stercoralis). activation, % at 6.8 µM. HEK293 ssDAF-12/GRIP1 lit1-tk-luc reporter; % of 3 µM dafachronic acid response;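 active means activation above the mean over all tested compounds plus 3 SD, cut at about 0.9% in these data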;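 further: 0% = DMSO-only wells and 100% = 3 µM delta7-dafachronic acid wells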
DAX1 inh-2 – DAX1 (NR0B1) inhibitors on StAR promoter, primary screen, cell-based, luminescence, SF-1 (NR5A1), full-length DAX-1 | HEK293T StAR-luciferase reporter, SF-1/DAX-1 repression relief | inhibition, % at 6.8 µM | 1.1% of 370,000 active | AID 652010, 2013;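 active means inhibition above the mean over all tested compounds plus 3 SD, cut at about 3.6% in these data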;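 further: 0% = DAX-1 cells with DMSO and 100% = cells lacking DAX-1 with DMSO; higher inhibition means more luminescence from relief of DAX-1 repression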
hcDAF12 agonist – H. contortus DAF-12 nuclear receptor activators, primary screen, cell-based, luminescence, HEK293, lit1-tk-luc reporter. HEK293 hcDAF-12 lit1-tk-luc reporter; 0% DMSO, 100% Δ7-dafachronic acid. activation, % at 6.8 µM. 1.4% of 370,000 active;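 active means activation above the mean of all tested compounds plus 3 SD, cut at about 5.5% in these data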;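 further: 100% = response to 3 µM Δ7-dafachronic acid high control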
SMARCA2 activ – SMARCA2 (BRM) function activators, primary screen, cell-based, luminescence, high throughput; 1% of 370,000 active; activation, % at 9.1 µM; MG213 cells, MMTV-luciferase reporter, dexamethasone, overnight; in the data active means activation above about 7.8%;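 further: 0% = vehicle wells and 100% = reference activator wells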
DAX1 conf – DAX1 (NR0B1) inhibitors relieving SF-1 repression, confirmation, cell-based, luminescence, HEK293T, full-length DAX-1, SF-1 activated StAR promoter | shares compounds with DAX1 inh-2 | HEK293T StAR-promoter luciferase reporter, SF-1/DAX-1 repression | inhibition, % at 6.8 µM | 87% of 2,400 active;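 active means inhibition above the average of every tested compound plus 3 SD, cut at about 3.8% in these data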;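 further: 0% = DAX-1 cells with DMSO and 100% = no DAX-1 control cells with DMSO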
SF1 mutant ctr – StAR reporter signal changes without DAX1, counter-screen for DAX1 inhibitor project, cell-based, luminescence, AF-2 mutant SF-1, transactivation; 78% of 2,400 active; inhibition, % at 6.8 µM; HEK293 StAR-luciferase, SF-1 AF2 mutant; AID 652136, 2013; shares compounds with DAX1 inh-2;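 active means inhibition above the mean of all tested compounds plus 3 SD, cut at about 3% in these data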;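 further: 0% = DAX-1 transfected cells with DMSO and 100% = cells without DAX-1 with DMSO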
SMARCA2 conf – SMARCA2 (BRM) function activators, confirmation, cell-based, luminescence, triplicate; shares compounds with SMARCA2 activ; MG213 cells, MMTV-luciferase with dexamethasone, overnight; MG213 cells expressing E1A, Rb sequestered; DMSO wells 0%, reference activator 100%; activation, % at 9.1 µM; 30% of 3,500 active; AID 652260, 2013;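 active means activation above its plate's cutoff, the mean activation of tested wells plus 3 SD, cut at about 7.9% in these data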
VP16 Luc act – GAL4-VP16 luciferase reporter activation, counter-screen for SMARCA2 (BRM) activator project, cell-based, pG5luc, luminescence, high throughput; HEK293 GAL4-VP16 pG5luc reporter; scaled: DMSO wells 0%, SAHA wells 100%; activation, % at 9.1 µM; shares compounds with SMARCA2 activ; 41% of 3,500 active; AID 686939, 2013;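 active means activation above the solvent-only control well mean plus 3 SD, averaged across control plates, cut at about 5.2% in these data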
LXRb hcDAF ctr – LXR agonists, Gal4 luciferase reporter, confirmation, counter-screen for hcDAF-12 agonist project, cell-based, luminescence, HEK293, H. contortus campaign; shares compounds with hcDAF12 agonist; HEK293 Gal4-LXR tk-luc reporter, 24 h; normalized: DMSO 0%, positive control 100%; activation, % at 6.8 µM; 3,400 tested, under 10 active;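 active means mean percent activation of the reporter above a cutoff set as the average over tested compounds plus their standard deviation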
hcDAF12 conf – H. contortus DAF-12 receptor agonists, confirmation, cell-based, luminescence, HEK293, lit1-tk-luc, triplicate | HEK293 hcDAF-12 lit1-tk-luc reporter; % of Δ7-dafachronic acid response | AID 743032, 2013 | 61% of 3,400 active | activation, % at 6.8 µM | shares compounds with hcDAF12 agonist;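 active means mean activation across triplicate tests above the threshold derived from the earlier primary screen, cut at about 5.5% in these data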;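 further: 0% = DMSO only wells and 100% = 3 µM Δ7-dafachronic acid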
hgDAF12 ag – H. glycines DAF-12 receptor agonists, confirmation, cell-based, luminescence, HEK293, GAL4-LBD fusion | shares compounds with hgDAF12 agonist | HEK293 GAL4-hgDAF12 luciferase reporter, agonist mode; percent of butyrate response | activation, % at 6.8 µM | 80% of 3,300 active;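 active means mean activation over triplicate wells above the hit cutoff derived from the earlier primary screen, cut at about 11% in these data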;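 further: 0% = DMSO low control and 100% = 2 mM sodium butyrate high control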
LXRb DAF12 ctr – LXR agonists, Gal4 luciferase reporter, confirmation, counter-screen for hgDAF-12 agonist project, cell-based, luminescence, HEK293, H. glycines campaign | shares compounds with hgDAF12 agonist | 24 h | activation, % at 6.8 µM | 3,300 tested, under 10 active;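 active means mean activation of the triplicate above a set limit carried over from the primary screen, none filed active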
Starred values were filed as active, the others as inactive; / = no result given.

SMILES	hgDAF12 agonist	DAX1 inh-1	ssDAF12 agonist	DAX1 inh-2	hcDAF12 agonist	SMARCA2 activ	DAX1 conf	SF1 mutant ctr	SMARCA2 conf	VP16 Luc act	LXRb hcDAF ctr	hcDAF12 conf	hgDAF12 ag	LXRb DAF12 ctr
Cc1nnc(NC(=O)c2oc3ccccc3c2C)s1	15.2*	1.1	1.4*	8.9*	10.6*	3.2	10.0*	9.5*	/	/	0.9	12.0*	10.5*	0.6
O=C(Cn1nc(-c2ccccc2)ccc1=O)NCCCN1CCOCC1	0.9	0.0	-0.1	-0.7	-1.8	1.8	/	/	/	/	/	/	/	/
CC1CCN(S(=O)(=O)c2ccc(C(=O)Nc3ncccc3O)cc2)CC1	15.5*	3.0	-0.2	6.3*	0.0	-3.0	8.4*	4.3*	/	/	/	/	15.1*	0.1
COc1cc(O)c2c(c1)OC(C)(C)CC2=O	0.6	-1.3	-0.8	0.3	-1.1	-1.8	/	/	/	/	/	/	/	/
O=C(CSc1nnc(-c2cccnc2)o1)Nc1ccccc1F	13.6*	0.9	0.4	8.4*	3.2	1.9	10.9*	4.4*	/	/	/	/	11.8*	0.6
COC(=O)c1ccc(/C(O)=C(\C#N)c2nc3ccccc3s2)cc1	4.9	0.6	0.4	1.1	4.6	3.9	/	/	/	/	/	/	/	/
CCCOc1ccc(-c2cc3onc(-c4ccccc4)c3c(=O)n2C)cc1	5.4	0.8	-0.7	2.4	2.7	5.8	/	/	/	/	/	/	/	/
